# Reference: the supplement of paper PMC7156485
# ± gives the standard deviation of the averaged measurements.
# Experiments:
# Conditions in all cases: concentration: 10 µM; 24 h
# HCC1569 [1] = assay: cell number relative to DMSO (% of DMSO); higher = more cells (less growth inhibition / toxicity)
# Procedure, shortened: (§1)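 For HCC1569 and TDF cells, compounds at 10 µM were applied for 24 h at 37 °C in triplicate in 384-well plates. Cells were fixed in 3.7% formaldehyde, stained for H1.0 and with DAPI, and imaged at ×10 over six fields per well. The endpoint, H1.0 nuclear intensity or cell number, is shown as percent of the plate control using the median of replicates. Positional effects were smoothed for HCC1569 only.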
# TDF [2] = assay: as above
# Procedure, shortened: as §1
# TDF [3] = assay: H1.0 immunofluorescence intensity relative to DMSO (% of DMSO); higher = stronger H1.0 induction, active = 120 or more
# Procedure, shortened: as §1
# HCC1569 [4] = assay: H1.0 immunofluorescence intensity relative to DMSO (% of DMSO); higher = stronger H1.0 induction, active = 140 or more
# Procedure, shortened: as §1
# 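For H1.0 immunofluorescence intensity relative to DMSO in this document: TDF is a line of transformed human dermal fibroblasts of mesenchymal origin.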
# 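For cell number relative to DMSO in this document: TDF denotes transformed human dermal fibroblasts of mesenchymal origin.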
Structure (SMILES),cell number (HCC1569 [1]),cell number (TDF [2]),H1.0 immunofluorescence intensity (TDF [3]),H1.0 immunofluorescence intensity (HCC1569 [4])
CCCCCC(C=CC=CCCCCCCCCCC(=O)O)OO (stereo not given),111,92.8,94.4 (inactive),103 (inactive)
CC(C)(O)C1C2OC(=O)C1C1(O)CC3OC34C(=O)OC2C14C (stereo not given) [Picrotonin],99.4,100,97.2 (inactive),82.5 (inactive)
O=c1[nH]c2ccccc2n1CCCN1CCC(n2c(=O)[nH]c3cc(Cl)ccc32)CC1 [Domperidone],97.7,98.7,94.7 (inactive),109 (inactive)
CCCCCC=CCC=CCC=CCC=CCCCC(=O)NCCc1ccc(O)c(O)c1 [Arachidonyl dopamine],87.9,91.8,94.9 (inactive),124 (inactive)
Cl.Oc1cc2c(cc1O)C1c3ccccc3CNC1CC2 (stereo not given) [Dihydrexidine hydrochloride],96.3,118,82.7 (inactive),103 (inactive)
Cl.O=C1CCC2(O)C3Cc4ccc(O)c5c4C2(CCN3CC2CC2)C1O5 (stereo not given) [Naltrexone.HCl],101,100,90.5 (inactive),99.8 (inactive)
COc1cc(C2c3cc4c(cc3C(O)C3COC(=O)C23)OCO4)cc(OC)c1OC (stereo not given) [Podophyllotoxin],61.2 ± 1.9,10.1 ± 0.34,152 (active),128 (inactive)
Cc1cc(C(=O)CN2CCCC2)c(C)n1-c1ccc(F)cc1,99,102,99.9 (inactive),94.1 (inactive)
CCCC(C)(COC(N)=O)COC(=O)NC(C)C (stereo not given) [Carisoprodol],97.4,90.8,99.6 (inactive),106 (inactive)
CC1C(=O)OC2CCN3CC=C(COC(=O)C(C)(O)C1(C)O)C23 (stereo not given) [Monocrotaline],102,109,85.6 (inactive),90.2 (inactive)
NC(CCP(=O)(O)O)C(=O)O (racemic),99.4,101,96.9 (inactive),91.1 (inactive)
CC(CCc1ccccc1)NC(C)C(O)c1ccc(O)cc1.Cl (stereo not given) [Buphenine.HCl],101,104,90 (inactive),115 (inactive)
CCCCCCCCCCCCCC(=O)OC1C(C)C2(O)C(C=C(CO)CC3(O)C(=O)C(C)=CC32)C2C(C)(C)C12OC(C)=O (stereo not given) [Phorbol 12-myristate 13-acetate],99 ± 4.3,74.6 ± 8.8,125 (active),125 (inactive)
CC(Cc1ccc(OCC(=O)[O-])cc1)NCC(O)c1cccc(Cl)c1.[Na+] (stereo not given),104,110,89.5 (inactive),88.6 (inactive)
NC(N)=NOCC[C@H](N)C(=O)O.O=S(=O)(O)O [L-Canavanine sulfate],101,81.3,107 (inactive),107 (inactive)
"CC12NC(Cc3ccccc31)c1ccccc12.O=C(O)C=CC(=O)O (single isomer, unassigned; (+)) [(+)-MK-801 hydrogen maleate]",103,99,98.6 (inactive),89.3 (inactive)
Cl.Cl.Clc1ccc(N2CC3CCC(C2)N3)nn1,103,110,90.8 (inactive),95.7 (inactive)
CCCN(CCC)C1CCc2c(F)ccc(O)c2C1.Cl (stereo not drawn) [S(-)-UH-301 hydrochloride],102,97.9,98.7 (inactive),96.3 (inactive)
CC1=C2C3OC(=O)C(C)C3CCC2(C)C=CC1=O (stereo not given) [Santonin],103,97.9,95.5 (inactive),92.6 (inactive)
CN1CCC(c2c[nH]c3ccc(O)cc23)CC1.O=C(O)C=CC(=O)O,101,101,93.8 (inactive),82.3 (inactive)
NC(=O)CN1CC(O)CC1=O (stereo not given) [Oxiracetam],101,111,89.7 (inactive),95.4 (inactive)
CCCN1CCc2cccc3c2C1Cc1ccc(O)c(O)c1-3.Cl (stereo not drawn) [R(-)-Propylnorapomorphine hydrochloride],93.2,91.8,92.9 (inactive),105 (inactive)
CCC1(C2OC(C3OC(O)(CO)C(C)CC3C)CC2C)CCC(C2(C)CCC3(CC(O)C(C)C(C(C)C(OC)C(C)C(=O)[O-])O3)O2)O1.[Na+] (stereo not given) [Monensin],90.4,74.5,120 (active),186 (active)

Structure (SMILES),cell number (HCC1569 [1]),cell number (TDF [2]),H1.0 immunofluorescence intensity (TDF [3]),H1.0 immunofluorescence intensity (HCC1569 [4])
"C[C@]12CC[C@@H](O)C[C@@H]1CC[C@@H]1[C@@H]2CC[C@]2(C)[C@@H](O)CC[C@@H]12 [5alpha-Androstane-3alpha,17beta-diol]",103,104,97.3 (inactive),88.8 (inactive)
CCC=CCC(C=CC=CCC=CCC=CCCCC(=O)O)OO (stereo not given),101,92.8,92.7 (inactive),102 (inactive)
CC1Cc2c(Cl)cc(C(=O)NC(Cc3ccccc3)C(=O)O)c(O)c2C(=O)O1 (stereo not given) [Ochratoxin A],107,92.7,103 (inactive),92.1 (inactive)
"CC12CCC(O)CC1CCC1C2CCC2(C)C(C(=O)CO)CCC12 (stereo not drawn) [3-alpha,21-Dihydroxy-5-alpha-pregnan-20-one]",102,89,98.8 (inactive),87 (inactive)
"Ic1ccccc1CNC1C2CCN(CC2)C1C(c1ccccc1)c1ccccc1.O=C(O)C(=O)O [L-703,606 oxalate]",85.3,91.8,114 (inactive),128 (inactive)
CC1CCCC=CC2CC(O)CC2C(O)C=CC(=O)O1 (stereo not given) [Brefeldin A],68.2,52.6,132 (active),208 (active)
CCN(C)C(=O)Oc1cccc(C(C)N(C)C)c1 (stereo not given) [Rivastigmine],102,114,90 (inactive),105 (inactive)
CC1CCC2C(C)C3C(CC4C5CC=C6CC(OC7OC(CO)C(O)C(OC8OC(CO)C(O)C(O)C8O)C7OC7OC(C)C(O)C(O)C7O)CCC6(C)C5CCC43C)N2C1 (racemic),103,101,97.4 (inactive),86 (inactive)
COc1ccc(OC)c(C(O)C(C)N)c1.Cl (stereo not given) [Methoxamine hydrochloride],101,106,95.2 (inactive),94.3 (inactive)
CC1=CC23C(=O)C(C=C(CO)C(O)C2(O)C1O)C1C(CC3C)C1(C)C (stereo not given) [Ingenol],102,107,94.7 (inactive),80 (inactive)
CN(C)C(=O)Oc1cccc([N+](C)(C)C)c1.[Br-] [Neostigmine bromide],107,98.4,89.5 (inactive),89.4 (inactive)
NC(CP(=O)(O)O)C(=O)O (racemic),105,104,82.6 (inactive),91.4 (inactive)
CN1C2CCC1CC(OC(=O)C(CO)c1ccccc1)C2.CN1C2CCC1CC(OC(=O)C(CO)c1ccccc1)C2.O=S(=O)(O)O (stereo not given) [Atropine sulfate],–,–,91.7 (inactive),88.9 (inactive)
"CCCCCC1OC1CC=CCCCCCCCC(=O)O (stereo not given) [Leukotoxin B (12,13-EODE)]",105,106,96.8 (inactive),100 (inactive)
Cl.OCC1C(O)C(O)C2C(O)CCN12 (stereo not given),101,111,97 (inactive),97.5 (inactive)
CC1CCC2(O)C3(C)CC4(O)OC2(C1O)C1(O)C3(O)C(OC(=O)c2ccc[nH]2)C(O)(C(C)C)C41C (stereo not given) [Ryanodine],106,101,93 (inactive),88 (inactive)
CN1C2CCC1CC(OC(=O)C(CO)c1ccccc1)C2.CN1C2CCC1CC(OC(=O)C(CO)c1ccccc1)C2.O.O=S(=O)(O)O (stereo not given) [Atropine sulfate],102,–,91.8 (inactive),85.2 (inactive)
CC(C)NC(C)Cc1ccc(I)cc1.Cl (stereo not given) [Iofetamine hydrochloride],105,113,91.5 (inactive),91.7 (inactive)
COc1ccc(CC2NCCc3cc(OC)c(OC)cc32)cc1OC.Cl (stereo not given),99.3,109,94.3 (inactive),80.5 (inactive)
COc1ccc2c(c[n+](C)c3c4cc5c(cc4ccc23)OCO5)c1OC.[Cl-] [Chelerythrine chloride],55.4,0.93,–,157 (active)
CC(NC(C)(C)C)C(=O)c1cccc(Cl)c1 (stereo not given) [Amfebutamone],96.8,108,97.2 (inactive),116 (inactive)
N#CC(C#N)=Cc1ccc(O)c(O)c1 [Tyrphostin 23],92.8,93.1,94.4 (inactive),102 (inactive)
NC1CC1c1ccccc1 (stereo not given) [Tranylcypromine],102,117,109 (inactive),96 (inactive)
